Screening results deposited in PubChem BioAssay by Johns Hopkins Ion Channel Center.
Rows were chosen to be rich in hits. Some 2.4% of all compounds tested hit in one or more screens of this group.
CHT block: inhibitors of human choline transporter CHT | CHT-expressing cells, membrane potential dye, choline response; active compounds read low | B-score at 10 µM | High affinity choline transporter 1 (Homo sapiens), Q9GZV3 | 310,000 tested, 0.86% active | AID 488975, 2010;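 active means B-score over 3 SD under the library average, and starting fluorescence ratio not unusually high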;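 further: choline stimulus applied at its EC90 after an EC20 pre-addition; B-score computed on integrated fluorescence ratio after choline addition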
TMEM16A act: TMEM16A chloride channel activators or potentiators, primary screen, cell-based, HTS | Anoctamin-1 (Mus musculus), Q8BHY3 | HEK293 TMEM16A/YFP-H148Q/I152L, iodide quench fluorescence; active compounds read low | B-score at 10 µM | 340,000 tested, 0.3% active | AID 623877, 2012;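 active means fluorescence-ratio B-score plate-corrected deviation score at least 3 library SD below zero, with starting fluorescence score within 5 deviations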;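 further: channel opened by trigger with iodide after compound preincubation; score built on the fluorescence ratio of max minus min over baseline; more negative score means more quench and so TMEM16A activation or potentiation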
TMEM16A inh: TMEM16A chloride channel inhibitors, primary screen, cell-based, HTS; Anoctamin-1 (Mus musculus), Q8BHY3; HEK293 TMEM16A/YFP iodide influx fluorescence, ionomycin; normalized B-score (activity score, 25-100; higher = stronger inhibition) at 10 µM; 310,000 tested, 1.2% active;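 active means ratio plate-corrected score three or more library SD toward inhibition, starting fluorescence score within five deviations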;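 further: score derived from kinetic fluorescence span divided by baseline fluorescence per well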
CHT allo act: CHT positive allosteric modulators, primary screen, cell-based, membrane potential dye, choline EC20. CHT-expressing cells; active compounds read high; LV-AA mutant CHT in HEK293 cells. B-score at 10 µM. 310,000 tested, 0.49% active;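 active means initial fluorescence not abnormally high and integrated response B-score, plate-corrected, over 3 SD above library mean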
* marks the source's active call; other numbers are inactive results; i = inactive; nt = not tested or not shown.

SMILES	CHT block	TMEM16A act	TMEM16A inh	CHT allo act
COc1ccccc1CCC(=O)Nc1ccc(OC)c(S(=O)(=O)N2CCCCC2)c1	nt	i	nt	nt
COc1ccc([C@H]2Oc3cc(O)cc(O)c3C(=O)C2[C@@H]2C(=O)c3c(O)cc(O)cc3O[C@@H]2c2ccc(OC)cc2)cc1 (stereo not given in full)	i	nt	100*	i
CNC(=S)N(Cc1cccs1)Cc1cc2ccc(OC)cc2[nH]c1=O	i	i	i	i
O=C(O)C(Cc1ccccc1)N1C(=O)/C(=C/c2cccc3ccccc23)SC1=S (stereo not given)	i	nt	100*	i
CCc1c(C(=O)Nc2cc(C(=O)OC)ccc2C)csc1C	i	i	i	i
Cc1cccc(C(=O)NC2CCN(S(=O)(=O)c3ccc(F)cc3)CC2)c1	i	i	i	i
O=C(COc1ccc(Cl)cc1)Nc1nc(-c2cccs2)cs1	i	i	100*	i
C=CCn1c(SCc2ccc(C(=O)Nc3nccs3)cc2)nnc1-c1ccc(C)c(Cl)c1	i	i	25*	i
Cc1cc(NC(=O)Cc2ccccc2)c2ccccc2n1	i	i	25*	i
CCCCNC(=O)c1ccc(N2CCOCC2)c(NS(=O)(=O)c2ccc(OC)cc2)c1	i	i	i	i
COC(=O)c1scc(C)c1NC(=O)C(Cl)c1ccccc1 (stereo not given)	i	i	i	i
Cc1cc(C)n2nc(C(=O)NCC(=O)Nc3ccc(F)c(F)c3)nc2n1	i	i	i	i
COc1cccc(CNC(=O)CSCc2cnn(-c3ccccc3)c2-n2cccc2)c1OC	i	i	100*	i
Clc1c(CSc2nc3ccccc3o2)nc2ccccn12	i	-21.2*	i	i
COc1ccc(-n2nc3c(c2NC(=O)C(C)C)CSC3)cc1	i	i	i	i
CC(C)CSc1nnc(N)s1	i	i	i	i
CN(c1ccccc1)S(=O)(=O)c1ccc(-c2ccccc2)cc1	i	i	25*	i
CCN(CC)CCCNc1ccc(-c2nnc(-c3ccc(OCC(C)C)cc3)o2)cn1	i	-5.64*	i	i
O=C(NCCCNc1ccc(C(F)(F)F)cc1[N+](=O)[O-])c1ccc(Cl)cc1	i	i	100*	i
COc1cc2c(cc1OC)-c1cc(Nc3ccccc3)nc(=O)n1CC2	i	i	i	i
Cc1cc(NCCN2CCOCC2)n2nc(C)c(-c3ccccc3)c2n1	i	i	i	i
O=C(N/C(=C/c1cn(-c2ccccc2)nc1-c1ccccc1)C(=O)N1CCOCC1)c1ccccc1	i	nt	i	i
CC(=O)Nc1ccccc1NC(=O)C(F)(F)F	i	i	i	i
c1ccc(Nc2nc(-c3ccccc3)ns2)cc1	i	-8.95*	i	i
CCN(CCn1cccn1)Cc1cn[nH]c1-c1cccc2ccccc12	i	-6.24*	i	i
SMILES	CHT block	TMEM16A act	TMEM16A inh	CHT allo act
Cc1c2ccccc2nc2ccccc12	i	i	i	i
CC1CCCN(C(=O)C2CCN(c3nc(-c4ccccc4)nc4c3CCC4)CC2)C1 (stereo not given)	i	i	i	i
CCCCOc1ccc(-c2cc(C(=O)NNC(=S)NCC)c3ccccc3n2)cc1	i	i	100*	i
COc1ccccc1CNC(=O)CSCc1cnn(-c2ccccc2)c1-n1cccc1	i	i	i	i
Cc1ccc(S(=O)(=O)Nc2nc(-c3ccccc3)cs2)cc1	i	i	i	i
NC(N)=N/N=C/c1ccc(Cl)cc1Cl	-7.88*	i	i	i
OCCNc1nc(-c2ccccc2)nc2ccccc12	i	i	i	i
COc1ccc(N2CCN(C(=O)C(Cc3ccccc3)n3cccc3)CC2)cc1 (stereo not given)	i	-14.6*	i	i
